This passage reports growth inhibition results from PubChem BioAssay (NCI).

Several values for one entry are separate records, joined by “and”; a condition that tells them apart may be missing. Equal values may be shown once. The panel holds about 79,000 compounds, 15% with a hit somewhere; the sample as a whole holds those more often. A number with no mark means an inactive call. Activity calls are given as the source filed them. No stated cut-off is given here; in the data, active means growth inhibition above about 70%; inactive means the rest.

The nature of assay [1]: NCI Yeast Anticancer Drug Screen. Data for the rad50 strain (AID 155).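 Further: 0% = growth of vehicle-only cultures of the same strain.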 To be noted: S. cerevisiae rad50 strain growth inhibition, hits give high values. Summed up:
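Relative growth inhibition (compound vs vehicle) was measured in yeast with a defined repair-gene alteration.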

A short description of assay [2]: NCI Yeast Anticancer Drug Screen. Data for the mec2-1 strain (AID 157). Particulars: S. cerevisiae mec2-1 strain, hits give high values. Summed up:
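Using mec2-1 yeast: add compound, measure growth, express inhibition versus vehicle-treated cultures.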

Assay [3] in a line: NCI Yeast Anticancer Drug Screen. Data for the sgs1 mgt1 strain (AID 161).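 Further: 0% = growth of cultures given vehicle only.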 Particulars: S. cerevisiae sgs1 mgt1 strain, hits give high values. Summed up: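 Growth of a repair-deficient yeast mutant was monitored after compound treatment and expressed as inhibition relative to vehicle-treated cultures.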
Assay [4] in a line: NCI Yeast Anticancer Drug Screen. Data for the cln2 rad14 strain (AID 165).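 Further: 0% = growth equal to vehicle treated cultures.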 To be noted: S. cerevisiae cln2 rad14 strain, hits give high values. Summed up: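 Yeast strain cln2 rad14, bearing defects in cell cycle control and DNA repair, serves as the test system; values reflect growth inhibition compared with vehicle.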
The nature of assay [5]: NCI Yeast Anticancer Drug Screen. Data for the bub3 strain (AID 167). Particulars: S. cerevisiae bub3 mutant strain, hits give high values. The method in brief:
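Screening used yeast with an engineered genetic alteration affecting cell cycle control. Compound-exposed cultures were compared with vehicle cultures, and reduced growth was taken as inhibition.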

A short description of assay [6]: NCI Yeast Anticancer Drug Screen. Data for the mlh1 rad18 strain (AID 175). To be noted: S. cerevisiae mlh1 rad18 strain growth inhibition, hits give high values. Summed up:
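Steps: expose repair-defective yeast to compound; measure growth; express inhibition against vehicle-treated controls.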

[7] abbreviates: at 5.0 µM (retest, dose inferred, filed as 0.5).
Where [8] appears, read: at 50.0 µM (retest, dose inferred, filed as 5.0).

Take `N#CC(C#N)=Cc1ccc([N+](=O)[O-])s1`: the growth inhibition in assay [1] (setting [7]) is -83%; in assay [1] (setting [8]) it was 98% (active); in assay [1] (at 50.0 µM), 99.6% (active); in assay [2] (setting [7]), -45%; in assay [2] (setting [8]), 99% (active); in assay [2] (at 50.0 µM), 99.6% (active). Further, the growth inhibition was -42% in assay [3] (setting [7]); 98% (active) in assay [3] (setting [8]); 99.2% (active) in assay [3] (at 50.0 µM); -53% in assay [4] (setting [7]); 98% (active) in assay [4] (setting [8]); 98.5% (active) in assay [4] (at 50.0 µM). The growth inhibition in assay [5] (setting [7]) was -66%; in assay [5] (setting [8]), 98% (active); in assay [5] (at 50.0 µM) it was 99.3% (active); in assay [6] (setting [7]) it was -83%; in assay [6] (setting [8]), 97% (active); in assay [6] (at 50.0 µM) it was 99.2% (active).

As for `CCNc1ncc2ccccc2c1-c1ccc(N2CCN(CCCl)CC2)cc1`, the growth inhibition in assay [1] (setting [7]) was 15%; in assay [1] (setting [8]) it was 93% (active); in assay [1] (at 50.0 µM), 97.8% (active); in assay [2] (setting [7]), 13%; in assay [2] (setting [8]) it was 89% (active); in assay [2] (at 50.0 µM), 74% (active). For the same molecule, the growth inhibition in assay [3] (setting [7]) is 11%; in assay [3] (setting [8]), 97% (active); in assay [3] (at 50.0 µM), 98.7% (active); in assay [4] (setting [7]), 2%; in assay [4] (setting [8]), 90% (active); in assay [4] (at 50.0 µM), 93.5% (active). The growth inhibition is 13% in assay [5] (setting [7]); 95% (active) in assay [5] (setting [8]); 97.2% (active) in assay [5] (at 50.0 µM); 8% in assay [6] (setting [7]); 97% (active) in assay [6] (setting [8]); 98% (active) in assay [6] (at 50.0 µM).

For `CCCCCCCC[N+](CCCC)(CCCC)CCCC` (tested in a mixture with another compound), the growth inhibition in assay [1] (setting [7]) is 99% (active); in assay [1] (setting [8]), 99% (active); in assay [1] (at 50.0 µM), 99.5% (active); in assay [2] (setting [7]), 99% (active); in assay [2] (setting [8]) it was 100% (active); in assay [2] (at 50.0 µM) it was 99.7% (active). For the same molecule, the growth inhibition in assay [3] (setting [7]) was 100% (active); in assay [3] (setting [8]) it was 100% (active); in assay [3] (at 50.0 µM), 99.5% (active); in assay [4] (setting [7]) it was 97% (active); in assay [4] (setting [8]) it was 99% (active); in assay [4] (at 50.0 µM) it was 99.5% (active). In addition, the growth inhibition in assay [5] (setting [7]) was 100% (active); in assay [5] (setting [8]) it was 99% (active); in assay [5] (at 50.0 µM) it was 99.7% (active); in assay [6] (setting [7]), 99% (active); in assay [6] (setting [8]), 99% (active); in assay [6] (at 50.0 µM), 99.3% (active).

As for `S=P(Nc1ccccc1)(Oc1ccccc1)c1ccccc1` (configuration not stated), the growth inhibition is -1% in assay [1] (setting [7]); 90% (active) in assay [1] (setting [8]); 93.8% (active) in assay [1] (at 50.0 µM); 5% in assay [2] (setting [7]); 91% (active) in assay [2] (setting [8]); 94.5% (active) in assay [2] (at 50.0 µM). Moreover, the growth inhibition in assay [3] (setting [7]) was 3%; in assay [3] (setting [8]) it was 90% (active); in assay [3] (at 50.0 µM), 93.3% (active); in assay [4] (setting [7]), -1%; in assay [4] (setting [8]), 87% (active); in assay [4] (at 50.0 µM) it was 91% (active). The growth inhibition is 1% in assay [5] (setting [7]); 88% (active) in assay [5] (setting [8]); 92.4% (active) in assay [5] (at 50.0 µM); 6% in assay [6] (setting [7]); 88% (active) in assay [6] (setting [8]); 92.7% (active) in assay [6] (at 50.0 µM).

With `CC(C)=[CH][Sb]([Br])([CH]=C(C)C)([CH]=C(C)C)[CH]=C(C)C`, the growth inhibition in assay [1] (setting [7]) is -1%; in assay [1] (setting [8]), 11%; in assay [1] (at 50.0 µM) it was 50.8%; in assay [2] (setting [7]), -4%; in assay [2] (setting [8]), 17%; in assay [2] (at 50.0 µM), 33.7%. The growth inhibition in assay [3] (setting [7]) was -4%; in assay [3] (setting [8]), 14%; in assay [3] (at 50.0 µM) it was 18.9%; in assay [4] (setting [7]) it was -8%; in assay [4] (setting [8]), 3%; in assay [4] (at 50.0 µM), -17.4%. The growth inhibition in assay [5] (setting [7]) is 11%; in assay [5] (setting [8]), 13%; in assay [5] (at 50.0 µM), 30.7%; in assay [6] (setting [7]), -7%; in assay [6] (setting [8]) it was 12%; in assay [6] (at 50.0 µM) it was 24.4%.

Turning to `Cc1ccc(S(=O)(=O)OC2CCC3C4CC=C5CC(SC(=N)N)CCC5(C)C4CCC23C)cc1` (configuration not stated), the growth inhibition in assay [1] (setting [7]) was 67%; in assay [1] (setting [8]), 82% (active); in assay [1] (at 50.0 µM), 47.9%; in assay [2] (setting [7]), 37%; in assay [2] (setting [8]), 28%; in assay [2] (at 50.0 µM), 29.6%. Further, the growth inhibition was 96% (active) in assay [3] (setting [7]); 95% (active) in assay [3] (setting [8]); 94.1% (active) in assay [3] (at 50.0 µM); 4% in assay [4] (setting [7]); 6% in assay [4] (setting [8]); 3% in assay [4] (at 50.0 µM). Besides, the growth inhibition in assay [5] (setting [7]) is 51%; in assay [5] (setting [8]) it was 36%; in assay [5] (at 50.0 µM), 26.1%; in assay [6] (setting [7]) it was 51%; in assay [6] (setting [8]) it was 44%; in assay [6] (at 50.0 µM), 66.3%.

Turning to `CC(=O)C(CN(C)C)C(c1ccccc1)c1c(O)c2ccccc2oc1=O` (configuration not stated), the growth inhibition in assay [1] (setting [7]) is 22%; in assay [1] (setting [8]), 22%; in assay [1] (at 50.0 µM), 65.7%; in assay [2] (setting [7]), 20%; in assay [2] (setting [8]) it was 20%; in assay [2] (at 50.0 µM), 54.4%. Besides, the growth inhibition is 4% in assay [3] (setting [7]); 4% in assay [3] (setting [8]); 70.8% (active) in assay [3] (at 50.0 µM); -4% in assay [4] (setting [7]); -4% in assay [4] (setting [8]); 64% in assay [4] (at 50.0 µM). Further, the growth inhibition in assay [5] (setting [7]) is 13%; in assay [5] (setting [8]), 13%; in assay [5] (at 50.0 µM), 59.6%; in assay [6] (setting [7]) it was 17%; in assay [6] (setting [8]), 17%; in assay [6] (at 50.0 µM) it was 64.2%.

`CC(C)NCC(O)c1ccc(O)c(O)c1.[Pt].c1ccc([PH+](c2ccccc2)c2ccccc2)cc1.c1ccc([PH+](c2ccccc2)c2ccccc2)cc1`: the growth inhibition in assay [1] (setting [7]) was -7%; in assay [1] (setting [8]) it was 99% (active); in assay [1] (at 50.0 µM), 98.7% (active); in assay [2] (setting [7]) it was -6%; in assay [2] (setting [8]), 98% (active); in assay [2] (at 50.0 µM), 98.8% (active). Also, the growth inhibition in assay [3] (setting [7]) is -8%; in assay [3] (setting [8]) it was 99% (active); in assay [3] (at 50.0 µM) it was 99% (active); in assay [4] (setting [7]), 11%; in assay [4] (setting [8]), 86% (active); in assay [4] (at 50.0 µM), 97.8% (active). For the same molecule, the growth inhibition in assay [5] (setting [7]) is -26%; in assay [5] (setting [8]) it was 98% (active); in assay [5] (at 50.0 µM) it was 98.8% (active); in assay [6] (setting [7]), 9%; in assay [6] (setting [8]) it was 99% (active); in assay [6] (at 50.0 µM), 98.8% (active).

Turning to `O=C(CBr)OCc1ccccc1`, the growth inhibition is 96% (active) and 98% (active) in assay [1] (setting [7]); 99% (active) in assay [1] (setting [8]); 99.5% (active) in assay [1] (at 50.0 µM); 98% (active) and 99% (active) in assay [2] (setting [7]); 99% (active) and 100% (active) in assay [2] (setting [8]); 99.8% (active) in assay [2] (at 50.0 µM). Also, the growth inhibition in assay [3] (setting [7]) was 97% (active) and 100% (active); in assay [3] (setting [8]) it was 99% (active) and 100% (active); in assay [3] (at 50.0 µM), 99.7% (active); in assay [4] (setting [7]), 84% (active) and 93% (active); in assay [4] (setting [8]), 99% (active); in assay [4] (at 50.0 µM), 99.4% (active). Moreover, the growth inhibition in assay [5] (setting [7]) was 97% (active) and 99% (active); in assay [5] (setting [8]) it was 99% (active); in assay [5] (at 50.0 µM), 99.4% (active); in assay [6] (setting [7]), 99% (active); in assay [6] (setting [8]), 99% (active); in assay [6] (at 50.0 µM), 99.4% (active).
